# ChEMBL document CHEMBL4513216, “Probing the Open Global Health Chemical Diversity Library for Multistage-Active Starting Points for Next-Generation Antimalarials” (ACS Infect Dis, 2020)
# The whole screen tested about 69,000 compounds, of which about 8,600 (12%) showed an effect of 50% or more. The sample as a whole holds a higher share of strong results than the screen did.
# Test system: Plasmodium berghei
# Experiment: Screen against P. berghei liver stage (PbLuc), transformed with Luciferase, at 10uM
# Assay type: functional, HepG2
# Conditions: tested at 10 uM
row,SMILES,INHIBITION
1,Cc1nc(CN(C)C2CCN(Cc3ccc4c(c3)CCC4)C2)no1 (stereo not given),31.3%
2,CC(C)NC1CCc2c(ccc(=O)n2CCN2CCOCC2)C1 (stereo not given),73.2%
3,CN(C)CCOCc1nnc2n1CCN(CC1CC1)CC2,36.2%
4,CCN1CCC(N2CCN(C)C3(CCC(=O)N(CCOC)CC3)C2)CC1 (stereo not given),7.92%
5,CCN(Cc1cnc(C)cn1)C1CCN(c2ccccc2)C1=O (stereo not given),15.2%
6,Cn1cc(C2CC(=O)NC23CCN(C(=O)Cc2ccccn2)CC3)cn1 (stereo not given),-7.29%
7,Cc1ncnc(NCCCN2CCCCC2CO)c1C (stereo not given),-17.8%
8,COc1ccc(-c2n[nH]c(C)c2CC(=O)N2CCOCC2)cc1,51.3%
9,COC[C@]1(O)CCN(C(=O)c2ccc(CN(C)C)o2)CC1(C)C,76.5%
10,OC1(CNCCN2CCCc3ccccc32)CCNC1 (stereo not given),9.55%
11,CCC1CN(CC(=O)NCCN2CCCC2)c2ccccc2S1 (stereo not given),18.3%
12,O=C(c1cc(C2CC2)[nH]n1)N1CCN(Cc2ccsc2)CC1,36.4%
13,Cc1occc1C(=O)N1CCC2(CCCN(Cc3nccs3)C2)C1 (stereo not given),-58.3%
14,COc1cccc(-c2n[nH]c3c2CN(C(=O)c2ccncc2)CC3)c1,-4.91%
15,O=C1CCC2(CCNCC2)CN1Cc1nnc2ccccn12,42.1%
16,O=C1CCCC2=Nc3nonc3NC(c3cccc(F)c3F)C12 (stereo not given),4.66%
17,COC(=O)c1ccc(C)c(N2CCNC2=O)c1,34%
18,CC(C)c1n[nH]c(C2CN(CCCS(C)(=O)=O)CCO2)n1 (stereo not given),0.914%
19,CNC(=O)CS(=O)(=O)Cc1coc(-c2cccc(F)c2)n1,-11.3%
20,Cc1ccc(C(C)NC(=O)CCc2cnn(C)c2)cc1F (stereo not given),33%
21,COCC1c2c(cnn2CC2CCOCC2)CCN1Cc1ccoc1 (stereo not given),14.4%
22,COCC(=O)N1CCC(c2nc3ccc(N4CCOCC4)cn3n2)CC1,45.2%
23,Cn1cc(CN2CCn3c(CNC(=O)c4cccn4C)cnc3C2)cn1,2.01%
24,COC(C)c1cccc(NC(=O)N(CCC#N)Cc2ccccn2)c1 (stereo not given),27.8%
25,CC(C)Nc1nc2c(c(NC3CC3)n1)CN(C(=O)c1ccncc1)CC2,5.36%

row,SMILES,INHIBITION
1,Cc1csc2c(C3CCN(C(=O)Cn4cncn4)CC3)nc(C)n12,32.3%
2,CC[C@@]1(O)CCN(Cc2cc(C3CCCCC3)no2)C[C@H]1O,56.6%
3,O=C1NC2(Cc3ccccc31)CN(CC1CCNCC1)C2,26.7%
4,Cc1cc(C(F)(F)F)nc(CNC(=O)CCC2CCCCN2C)n1 (stereo not given),38.7%
5,CCOCCc1nc(Cc2ccccc2)n[nH]1,10.3%
6,CC(=O)NCC(=O)NCC1(O)CCN(c2cnccn2)C1 (stereo not given),42.25%
7,COCCN1CCC2(CC1)CC(c1cccnc1)CO2 (stereo not given),16.4%
8,Cc1noc(C)c1CN1CCN(c2ccnc(-c3ccccc3)n2)CC1,62.5%
9,O=S(=O)(C1CC1)N1CCC2(COCc3cnc(NCC4CC4)nc32)C1 (stereo not given),57.4%
10,Cc1nn(C)c(N(C)C)c1CNC(C)COc1ccccc1F (stereo not given),23.4%
11,CCn1c(CN2CCN(CCOC)CC2)nc2c(F)cccc21,46.95%
12,Cc1nnc(N2CCc3cncnc3C2)c(C#N)c1C,-5.08%
13,Cc1ccc(-c2cc(CN3CCc4cncnc4C3)on2)cc1,-8.91%
14,Cn1cc(I)c(C(=O)NC2CCCC2)n1,-13.2%
15,Cc1ccc(OCC2CCCN(C(=O)CCn3ccccc3=O)C2)cc1 (stereo not given),18.5%
16,Cc1ccc(CN2C[C@@H]3CN(c4ncccn4)C[C@@H]3C2)cc1,40.8%
17,CCc1nccn1CC(=O)N1C[C@@H]2CC[C@H]1CN(C(=O)N(C)C)C2,-19.7%
18,CC(c1cccnc1)N(C)Cc1cc2cc3c(cc2[nH]c1=O)OCO3 (stereo not given),27.6%
19,Cc1cc(CCC(=O)O)nc(C2CCCN2c2ccnc(C)n2)n1 (stereo not given),50.8%
20,COc1ccc(C(=O)N2CCCC2c2cnn(C)c2)cn1 (stereo not given),-11.9%
21,COC(=O)c1ccc(C2SCC(=O)Nc3ccsc32)cc1 (stereo not given),78.1%
22,Nc1cc(N2CCCC(COc3ccc(F)cc3)C2)ncn1 (stereo not given),23.7%
23,Cc1cc(-c2cnc(N3CCCC3)nc2-c2ccc(C)s2)on1,32.3%
24,Cc1cnc2n(c1=O)CC(C(=O)Nc1ccon1)CS2 (stereo not given),61.5%
25,Cc1cc(N2CCC(NC(C)Cc3ccsc3)CC2)nc(N)n1 (stereo not given),64.9%
